Screening data from PubChem.
Only some compounds are listed: those with a hit (about 7.3% of all), similar ones and a draw of the others.
HCV inhibitor: HCV inhibition | Huh7.5.1 HCVcc-Cre infection, luciferase reporter, 44 h | Potency, µM (doses to about 41.8 µM), hits mostly inhibitors | AID 651820 | actives 3.4% (n = 340,000)
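Cells (1,000/well) were plated 4 h before compound, then infected with HCVcc-Cre virus (~0.5 moi). After 44 h further culture, infection was read as luciferase luminescence following a 15 min substrate incubation at room temperature.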
FMDV inh: antivirals against foot and mouth disease virus. FMDV antiviral cell-based qHTS. actives 1.2% (n = 410,000). Potency, µM (titrated, usually from 57.9 µM), usual class: inhibitors. AID 1159524; calls by dose curve; tested in HEK293T cells; also: read-out not given here; nearly all actives have a fitted effect of over 45% in size
HCMV antiviral: human cytomegalovirus inhibition. actives 4.5% (n = 410,000). AID 1259415. HFF cells, HCMV-luciferase reporter, 72 h; active compounds read low. activity change, negative = inhibition, % at 57.5 µM; in the data active = activity change below about -60%; inconclusive = no clear call, values can overlap the other calls; inactive = above about -39%
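Cell-based, HFFs, 1000 cells/well, 16 h 37C; cpds in DMSO + HCMV-luc, MOI 1 PFU/cell; 72 h 37C; OneGlo luminescence after 5 min RT; norm. to buffer vs Salinomycin 10uM.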
AmpC detergent: AmpC beta-lactamase inhibition with detergent present. P00811. AmpC hydrolysis of nitrocefin, absorbance 480 nm, 0.01% Triton. Potency, µM (series often up to 114 µM), hits mostly inhibitors. actives 0.041% (n = 370,000). AID 485294; also: nearly all actives have a fitted effect of over 25% in size
Target sequence (P00811 whole entry, looked up): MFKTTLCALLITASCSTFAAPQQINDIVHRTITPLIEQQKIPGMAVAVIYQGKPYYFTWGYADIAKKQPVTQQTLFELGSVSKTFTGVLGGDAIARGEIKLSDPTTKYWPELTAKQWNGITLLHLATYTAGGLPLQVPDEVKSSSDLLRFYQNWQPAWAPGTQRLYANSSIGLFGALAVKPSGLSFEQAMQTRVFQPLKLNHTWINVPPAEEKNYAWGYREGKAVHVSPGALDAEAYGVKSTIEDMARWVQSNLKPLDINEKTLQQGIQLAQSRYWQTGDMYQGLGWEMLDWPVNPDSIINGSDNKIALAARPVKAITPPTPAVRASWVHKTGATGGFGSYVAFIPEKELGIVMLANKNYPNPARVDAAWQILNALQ
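AmpC (5.3 nM in the dispensed reagent) in 20 mM phosphate pH 7.0 with 0.01% (detergent screen) or 0.0001% Triton X-100 was preincubated with compounds for 15 min at room temperature. Nitrocefin was then added from an 800 uM solution, and hydrolysis was followed at 480 nm.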
AmpC inh no detg: inhibitors of E. coli AmpC beta-lactamase without detergent; actives 0.52% (n = 330,000); Potency, µM (titrated, usually from 57.1 µM), most hits filed as inhibitors; AID 485341; P00811; AmpC nitrocefin hydrolysis, absorbance 480 nm, 0.0001% Triton; also: nearly all actives have a fitted effect of over 20% in size
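20 mM phosphate pH 7.0 + 0.01% (detergent screen) or 0.0001% Triton X-100; 5.3 nM AmpC reagent; cpd preinc 15 min RT; nitrocefin (800 uM stock) to start; A480 q20 s × 4 min; Activity was normalised to no-enzyme and no-compound control wells.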
A number is an active result; - = inactive; ? = inconclusive; . = no result shown; [ ] = dose if it differs, or a comment. Unless noted, calls follow the shape of the dose curve; as a rule, active = well fitted curve in the direction sought with a large enough effect; inconclusive = small, poorly fitted or top-dose-only effect, or another doubt; inactive = no such curve, though single readings can be large; an effect the other way counts as inactive or inconclusive.

SMILES | HCV inhibitor | FMDV inh | HCMV antiviral | AmpC detergent | AmpC inh no detg
CCOc1ccc(-n2cc(-c3ccccc3)c3c(N4CCN(c5ccccc5OC)CC4)ncnc32)cc1 | . | - | - | - | .
O=C(NCc1ccncc1)c1ccc(-c2ccc(F)c(F)c2)c2ccoc12 | . | ? | -73 | . | .
CCOC(=O)C1CCN(C(=O)CCc2nnc3ccc(N4CCN(C)CC4)nn23)CC1 | - | - | - | - | -
COc1ccccc1-c1noc(CSc2nnc(Cc3ccccc3)n2-c2ccc(C)c(C)c2)n1 | . | - | - | - | .
CCOC(=O)C(=Cc1ccc(-n2ccnc2)cc1)C(=O)OCC | ? | 22µM | -86 | - | -
O=S1(=O)[C@H]2C[C@H](CO)O[C@@]2(CO)CN1Cc1ccc(-c2ccc(F)cc2)cc1 | 11.2µM | - | - | . | -
COc1ccccc1CNc1nc(NCCOc2ccccc2)c2sccc2n1 | . | - | - | . | .
Cc1cccc(Cn2c(N3CCN(C)CC3)nc3c2c(=O)n(C)c(=O)n3C)c1 | - | - | - | - | -
Cc1ccc2c(c1)NC(=O)C(CC(=O)Nc1cc(Cl)ccc1C)O2 (stereo not drawn) | . | - | - | - | .
CCCCNC(=O)C1C(c2ccc(C(F)(F)F)cc2)=Nc2ccccc2N1C(=O)c1ccc2nc(C)[nH]c2c1 (stereo not drawn) | . | - | -86 | . | .
Cn1cc(/C=N/n2cnc3scc(-c4ccc(Cl)cc4)c3c2=O)c2ccccc21 | 5.6µM | - | ? | - | -
CCCN(Cc1ccc(N(CC)CC)cc1)CC1CC1 | 10µM | . | -66 | - | -
CNC(=O)COC(=O)c1ccccc1C(=O)c1ccc(Cl)c([N+](=O)[O-])c1 | ? | ? | -100 | ? | -
CCCCCOC(=O)C1=C(C)NC(=O)NC1c1ccc(OC)cc1 (stereo not drawn) | ? | - | - | - | -
Cc1cccc(C)c1NC(=O)Cn1nnc(C(=O)Nc2ccc(F)cc2F)c1N | - | - | -64.6 | - | -
COc1ccccc1N(Cc1ccccc1)S(=O)(=O)c1cccc(C(=O)Nc2cc(C)ccn2)c1 | ? | ? | -90 | - | -
Cc1occc1C(=O)Nc1cccc(Cl)c1Cl | - | - | - | ? | -
CCCC(C)NC(=S)NC(=O)c1cc(S(=O)(=O)N2CCOCC2)ccc1C (stereo not drawn) | ? | ? | -70.3 | - | -
S=C(NC1CCCC1)N1CCN(C/C=C/c2ccccc2)CC1 | 10µM | ? | -64.3 | - | -
O=C(COc1ccc(Br)cc1CNCCCN1CCOCC1)Nc1ccccc1 | ? | - | - | - | -
O=C(CSCc1cc(=O)[nH][nH]1)Nc1ccc(F)cc1 | - | - | - | ? | -
CCOc1ccc(-c2nnc(-c3cccs3)o2)cc1 | ? | - | - | - | -
COc1ccc(-c2nc3scc(CCNS(=O)(=O)c4ccc5c(c4)OCCO5)n3n2)cc1 | . | - | - | - | .
c1ccc(-c2noc(-c3ccc4c(c3)OCO4)n2)nc1 | ? | . | -81 | - | ?
O=C(CCn1c(=O)[nH]c2ccccc2c1=O)N1CCN(c2cccc(C(F)(F)F)c2)CC1 | - | ? | - | - | -
SMILES | HCV inhibitor | FMDV inh | HCMV antiviral | AmpC detergent | AmpC inh no detg
COc1cccc(NC(=O)Nc2ccc3c(c2)N(C)C(=O)CS3)c1 | ? | ? | - | - | 3.2µM
CC(=O)Nc1ccc(Nc2cc3[nH]c(-c4cccc(F)c4)cc3cn2)cc1 | . | . | - | . | .
COc1cc(OC)c2c(=O)c(OC)c(-c3ccc(OC)c(OC)c3)oc2c1 | 1.1µM | - | . | - | -
Cc1cccc(C(=O)NCC(=O)N2CC=C(c3ccccc3)CC2)c1 | 5.6µM | - | - | ? | -
COc1cccc(Nc2cc3c(cn2)cc(-c2cccc(C(F)(F)F)c2)n3C)c1 | . | . | -80 | . | .
COc1ccc2c(-c3ccc(S(N)(=O)=O)cc3)c(-c3ccc(S(C)(=O)=O)cc3)sc2c1 | 25µM | - | - | . | -
CCOc1ccc(C2c3c(oc4ccccc4c3=O)C(=O)N2Cc2ccc3c(c2)OCO3)cc1 (stereo not drawn) | . | - | - | - | .
COC(=O)[C@@H]1[C@@H](CO)[C@@H]2Cn3c(ccc(Br)c3=O)[C@H]1N2S(C)(=O)=O | . | . | - | . | .
COc1ccc(C2CC(C(F)(F)F)n3nc(C(=O)O)c(Br)c3N2)cc1 (stereo not drawn) | - | - | - | - | -
O=C(C1CCCN(S(=O)(=O)c2cccc3nsnc23)C1)N1CCN(c2ccccc2F)CC1 (stereo not drawn) | . | - | ? | - | .
COc1ccc(C)cc1NC(=O)C(Sc1nnc(Nc2cc(C)ccc2OC)s1)c1ccccc1 (stereo not drawn) | 10µM | - | ? | - | -
Cc1ccccc1NNC(=O)C(=O)NNc1ccccc1C | - | - | - | - | -
N#Cc1cnc(Oc2ccc(Cl)cc2)nc1N | - | - | - | - | -
CCOC(=O)c1c(C)nc2sc(C(N)=O)c(N)c2c1-c1ccccc1 | - | - | -62 | - | -
CC(C)(C)OC(=O)NCCCCCNC(=O)c1nc[nH]c1C(=O)N1CCc2ccccc2C1 | - | ? | - | . | -
CC(C)(C)c1ccc(C(=O)Nc2ccc(CC(=O)O)cc2)o1 | - | 0.794µM | -74.1 | - | -
CN(C)S(=O)(=O)c1cccc(NC(=O)c2cccc(S(=O)(=O)N3CCc4ccccc43)c2)c1 | 11µM | ? | -95 | - | -
Cc1ccc(Nc2cc(C)nc(NCc3ccccc3)n2)cc1 | 10µM | - | -83 | - | -
N#Cc1c(NCCCO)nc(NCc2ccccc2)c2c1CCN(Cc1ccccc1)C2 | 11µM | - | - | - | -
O=C(Nc1ccc(F)cc1)c1cc(S(=O)(=O)N2CCCCC2)ccc1F | ? | ? | - | - | -
O=C(OCn1ncc(Br)c(Br)c1=O)c1c(F)cccc1F | 2.8µM | . | . | ? | -
COc1ccc(N2CCN(S(=O)(=O)c3c(C)[nH]c(C)c3C(=O)N3CCCCC3)CC2)cc1 | - | - | - | - | -
Cc1c(N/N=C(\C#N)C(=O)c2ccc(Cl)cc2)c(=O)n(-c2ccccc2)n1C | ? | - | -100 | - | -
Cc1ccc(S(=O)(=O)N2CCOCC2)cc1C(=O)NC(=S)N1CC(C)CC(C)C1 (stereo not drawn) | - | - | - | - | -
COc1cc(C(CCN2CCCC2)c2c(OC)cc(OC)c3c(C)cc(=O)oc23)cc(OC)c1OC (stereo not drawn) | 10µM | - | - | - | -
COc1cccc(-c2nc(SCC(=O)NCc3ccco3)c3c(=O)n(C)c(=O)n(C)c3n2)c1 | . | - | - | - | .
CCNC(=O)C1Cc2cc(S(=O)(=O)N3CCCC3)ccc2N1C(C)=O (stereo not drawn) | - | - | - | - | -
CN1OC[C@@H]2CN[C@H](c3cccc(N4CCOCC4)c3)C[C@@H]21 | . | - | - | . | .
CCOc1ccc(S(=O)(=O)N2CCN(CC)CC2)cc1NC(=O)c1ccccc1F | - | - | -84 | - | -
COc1ccc(Nc2nc(-c3cccs3)nc3ccccc23)c(OC)c1 | 11.2µM | - | - | - | -
